Assay results published in PubChem BioAssay (Tox21).
Inconclusive results are not listed. Active and inactive are the calls of the source. Unless noted, calls follow the shape of the dose curve; as a rule, active = well fitted curve in the direction sought with a large enough effect in the repeat runs; inconclusive = weak or mixed curves; inactive = no such curve, though single readings can be large; an effect the other way counts as inactive or inconclusive.

How the values were obtained:
[1] = qHTS assay to identify small molecule agonists of the sonic hedgehog signaling (Shh) pathway (AID 1259368; calls by dose curve;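 also: NIH/3T3-derived 3T3Gli1-Luc cells carrying a stable Gli1-driven firefly luciferase reporter; series mostly up to about 92 µM; nearly all actives have a fitted effect of over 15% in size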)
Procedure, shortened: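 Stable NIH/3T3 Gli1-Luc reporter clone; 24 hr cpd exposure after a 4 hr settling period; luminescence endpoint.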

[2] = qHTS assay to identify small molecule antagonists of the sonic hedgehog signaling (Shh) pathway (AID 1259369; calls by dose curve; also: nearly all actives have a fitted effect of over 45% in size)
Procedure, shortened: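 Gli1 transcriptional reporter (firefly Luc) in NIH/3T3 background, conditioned-medium activated. 24hr exposure, luminescence endpoint.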

[3] = biological target: Estrogen receptor beta (Homo sapiens) (UniProt Q92731); test: qHTS assay to identify small molecule antagonists of the estrogen receptor beta (ER-beta) signaling pathway (AID 1259378; active = well fitted inhibition curve with a large enough effect in the signal ratio in the repeat runs, not every such curve was filed as active; the % refers to the signal ratio)
Procedure, shortened: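 ER-beta-UAS-bla HEK293T (GripTite) cells in 2% charcoal-stripped FBS medium were preincubated 6 hr at 37C, dosed with compound, then stimulated with 1 nM E2 (final) for 16 hr; beta-lactamase reporter read by B/G FRET fluorescence after 2 hr substrate loading.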

[4] = qHTS assay to identify small molecule agonists of the androgen receptor (AR) signaling pathway in the presence of an antagonist - cell viability counter screen (AID 1259379);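 also: MDA-kb2 human breast cancer cells carrying an MMTV luciferase reporter; series mostly up to about 92 µM; nearly all actives have a fitted effect of over 25% in size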
Procedure, shortened: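 Counter screen for cell viability run in parallel with the AR agonist-mode luciferase assay. MDA-kb2 cells were co-treated with nilutamide (3.0uM final) and compounds, then incubated 16 hr at 37C, and CellTiter-Fluor fluorescence was measured.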

[5] = qHTS assay to identify small molecule agonists of the estrogen receptor beta (ER-beta) signaling pathway - cell viability counter screen (AID 1259380); also: nearly all actives have a fitted effect of over 30% in size
Procedure, shortened: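 In this qHTS counter screen, HEK293T cells carrying an ER-beta/UAS beta-lactamase reporter, grown in 2% charcoal-stripped FBS, received compound for 16 hr; ATP-based CellTiter-Glo luminescence was then read after 30 min at room temperature.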

[6] = qHTS assay to identify small molecule antagonists of the estrogen receptor beta (ER-beta) signaling pathway - cell viability counter screen (AID 1259382); also: series mostly up to about 92 µM; nearly all actives have a fitted effect of over 55% in size
Procedure, shortened: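 HEK293T ER-beta-UAS-bla, 2% charcoal-stripped FBS; compounds + 1nM E2 16 hr 37C; CellTiter-Glo luminescence, 30 min RT.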

[7] = biological target: Estrogen receptor (Homo sapiens) (UniProt P03372); test: qHTS assay to identify small molecule agonists of the estrogen receptor alpha (ER-alpha) signaling pathway in the presence of an antagonist (AID 1259383; calls by dose curve; also: top concentration of the series differs between compounds; nearly all actives have a fitted effect of over 15% in size)
Procedure, shortened: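 ER-alpha agonism measured under antagonist challenge: 10.0nM ICI-182,780 (final) plus compound, 15 concentrations, 22hr, VM7Luc4E2 ERE-luciferase cells. Read by luminescence.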

[8] = qHTS assay to identify small molecule agonists or antagonists of the thyroid stimulating hormone receptor (TSHR) signaling pathway - wild type cell line counter screen (AID 1259384; calls by dose curve)
Procedure, shortened: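 Wild-type HEK293 cells were plated 18 h at 37 C/5% CO2, pin-dosed with compound plus Ro20-1724 medium, held 30 min at room temperature, then given cAMP-d2 and anti-cAMP-cryptate; fluorescence was read after 1 h. Fifteen concentrations, triplicate.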

[9] = biological target: Thyrotropin receptor (Homo sapiens) (UniProt P16473); test: qHTS assay to identify small molecule antagonists of the thyroid stimulating hormone receptor (TSHR) signaling pathway (AID 1259385; calls by dose curve; also: nearly all actives have a fitted effect of over 20% in size)
Procedure, shortened: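 TSHR-HEK293 cells were plated and held 18 h at 37C/5% CO2, then given compound plus Ro20-1724 and stimulated with TSH at 1.5 ng/mL final. After 30 min at room temperature, cAMP was detected with cAMP-d2/anti-cAMP-cryptate (1 h) by fluorescence.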

[10] = qHTS assay to identify small molecule agonists of the estrogen receptor alpha (ER-alpha) signaling pathway in the presence of an antagonist - cell viability counter screen (AID 1259386);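 also: series mostly up to about 92 µM; cells exposed to compounds for 22 h at 37 °C before the viability read; nearly all actives have a fitted effect of over 30% in size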
Procedure, shortened: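 Steps: 5-day stripped-FBS culture; seed and incubate 24hr; add ICI-182,780 (10.0nM final); pin 15-point compound titration; incubate 22hr at 37C; add CellTiter-Fluor at 21hr; read fluorescence.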

[11] = biological target: Progesterone receptor (Homo sapiens) (UniProt P06401); test: qHTS assay to identify small molecule agonists of the progesterone receptor (PR) signaling pathway (AID 1346784; calls by dose curve; also: nearly all actives have a fitted effect of over 30% in size)
Procedure, shortened: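 PR-UAS-bla HEK 293T cells carrying a UAS-driven beta-lactamase reporter were seeded in medium with 2% charcoal-stripped FBS, preincubated 6 hr at 37C, then exposed to compounds in DMSO for 16 hr; agonism was read by LiveBLAzer B/G FRET fluorescence.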

[12] = biological target: Progesterone receptor (Homo sapiens) (UniProt P06401); test: qHTS assay to identify small molecule antagonists of the progesterone receptor (PR) signaling pathway (AID 1346795; active = well fitted inhibition curve with a large enough effect in the signal ratio in the repeat runs, not every such curve was filed as active; the % refers to the signal ratio)
Procedure, shortened: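 PR-UAS-bla HEK293T cells carrying a UAS-driven beta-lactamase reporter were plated in medium with 2% charcoal-stripped FBS and rested 6 hr at 37C. Compounds were added with 1 nM R5020 (final) for 16 hr, then FRET substrate loaded 2 hr at room temperature.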

[13] = qHTS assay to identify small molecule antagonists of the progesterone receptor (PR) signaling pathway - cell viability counter screen (AID 1346798); also: series mostly up to about 92 µM; nearly all actives have a fitted effect of over 50% in size
Procedure, shortened: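 PR-UAS-bla HEK293T cells in medium with 2% charcoal-stripped FBS were treated with compounds plus R5020 for 16 hr at 37C. Cell viability was then read by CellTiter-Glo luminescence after 30 min at room temperature in the same wells.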

[14] = qHTS assay to identify small molecule agonists of the progesterone receptor (PR) signaling pathway - cell viability counter screen (AID 1346799; calls by dose curve; also: nearly all actives have a fitted effect of over 45% in size)
Procedure, shortened: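 PR-UAS-bla HEK293T cells, 3,000 per well in medium with 2% charcoal-stripped FBS, were preincubated 6 hr at 37C, then exposed to compounds for 16 hr; viability was read as CellTiter-Glo luminescence after 30 min at room temperature.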

[15] = qHTS assay to identify small molecule antagonists of the TGF-beta/Smad signaling pathway - cell viability counter screen (AID 1346824); also: nearly all actives have a fitted effect of over 50% in size
Procedure, shortened: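 SBE-bla HEK 293T cells were plated overnight at 37 C, then given compounds in DMSO plus TGF-beta1 (added as 0.25 ng/mL solution) for 5 hr. After the bla read, CellTiter-Glo was added to the same wells and luminescence read after 30 min at room temperature.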

[16] = qHTS assay to identify small molecule agonists of the TGF-beta/Smad signaling pathway - cell viability counter screen (AID 1346829); also: top concentration of the series differs between compounds; nearly all actives have a fitted effect of over 45% in size
Procedure, shortened: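 HEK 293T SBE-bla line, 5 hr compound exposure at 37 C, multiplexed CellTiter-Glo viability read by luminescence.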

[17] = biological target: Thyrotropin-releasing hormone receptor (Homo sapiens) (UniProt P34981); test: qHTS assay to identify small molecule antagonists of the thyrotropin-releasing hormone receptor (TRHR) signaling pathway (AID 1346877; active = well fitted inhibition curve with a large enough effect in the repeat runs, not every such curve was filed as active; also: series mostly up to about 51 µM)
Procedure, shortened: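 Human TRHR in HEK293 cells; inhibition of the intracellular calcium rise triggered by 1 nM TRH was followed by fluorescence over 3 min. Compounds were run at 15 concentrations, three replicates each.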

[18] = biological target: Androgen receptor (Homo sapiens) (UniProt P10275); test: qHTS assay to identify small molecule agonists of the androgen receptor (AR) signaling pathway in the presence of an antagonist (AID 1259381; calls by dose curve; also: nearly all actives have a fitted effect of over 15% in size)
Procedure, shortened: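 AR antagonist background: nilutamide 3.0uM final. Cell line: MDA-kb2, MMTV-driven luciferase, responsive to both AR and GR. Exposure 16hr, 37C, no CO2; ONE-Glo luminescence.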

[19] = qHTS assay to identify small molecule agonists of the TGF-beta/Smad signaling pathway (AID 1346859; active = well fitted activation curve with a large enough effect in the signal ratio in the repeat runs, not every such curve was filed as active; the % refers to the signal ratio; also: series mostly up to about 77 µM)
Procedure, shortened: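 HEK 293T cells stably carrying a beta-lactamase reporter driven by the Smad binding element were seeded overnight, exposed to DMSO-dissolved compounds for 5 hr at 37 C, 5% CO2, then loaded with FRET substrate for 2 hr at room temperature.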

Measured: Potency

Sequence of Estrogen receptor beta (Homo sapiens) (Q92731 whole entry, looked up): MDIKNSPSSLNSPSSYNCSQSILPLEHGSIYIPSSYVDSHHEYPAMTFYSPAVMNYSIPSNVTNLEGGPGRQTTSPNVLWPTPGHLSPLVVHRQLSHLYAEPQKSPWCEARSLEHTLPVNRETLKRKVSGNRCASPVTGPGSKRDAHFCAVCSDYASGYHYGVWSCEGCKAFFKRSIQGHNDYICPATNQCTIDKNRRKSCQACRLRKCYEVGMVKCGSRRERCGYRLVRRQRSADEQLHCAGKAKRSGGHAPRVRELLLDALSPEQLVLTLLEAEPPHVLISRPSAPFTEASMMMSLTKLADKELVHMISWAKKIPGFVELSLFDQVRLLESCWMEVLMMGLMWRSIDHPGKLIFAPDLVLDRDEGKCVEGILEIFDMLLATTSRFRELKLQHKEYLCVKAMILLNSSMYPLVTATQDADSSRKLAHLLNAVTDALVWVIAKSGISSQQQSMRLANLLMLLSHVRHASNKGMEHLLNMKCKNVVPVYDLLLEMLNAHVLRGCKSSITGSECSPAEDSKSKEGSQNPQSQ
Sequence of Thyrotropin receptor (Homo sapiens) (P16473 whole entry, looked up): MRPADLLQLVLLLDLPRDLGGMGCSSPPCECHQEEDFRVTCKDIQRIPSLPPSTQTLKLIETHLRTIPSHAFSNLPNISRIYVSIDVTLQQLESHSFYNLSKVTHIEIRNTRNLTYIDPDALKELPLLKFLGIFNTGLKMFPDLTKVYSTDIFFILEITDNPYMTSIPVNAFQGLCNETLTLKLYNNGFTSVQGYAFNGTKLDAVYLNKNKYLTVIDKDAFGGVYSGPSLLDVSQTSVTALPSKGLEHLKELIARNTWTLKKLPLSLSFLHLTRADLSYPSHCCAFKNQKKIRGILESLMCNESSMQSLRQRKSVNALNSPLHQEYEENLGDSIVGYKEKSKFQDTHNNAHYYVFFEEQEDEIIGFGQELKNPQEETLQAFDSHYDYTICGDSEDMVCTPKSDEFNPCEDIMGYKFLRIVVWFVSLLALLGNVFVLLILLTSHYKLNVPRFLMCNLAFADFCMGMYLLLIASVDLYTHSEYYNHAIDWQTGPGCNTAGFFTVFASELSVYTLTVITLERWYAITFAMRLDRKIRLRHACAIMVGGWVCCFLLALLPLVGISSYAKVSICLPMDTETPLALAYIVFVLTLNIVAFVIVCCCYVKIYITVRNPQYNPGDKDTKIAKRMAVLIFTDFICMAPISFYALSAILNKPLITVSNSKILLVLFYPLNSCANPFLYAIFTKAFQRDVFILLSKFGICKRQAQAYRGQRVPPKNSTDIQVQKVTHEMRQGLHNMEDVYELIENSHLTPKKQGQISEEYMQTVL
Sequence of Thyrotropin-releasing hormone receptor (Homo sapiens) (P34981 whole entry, looked up): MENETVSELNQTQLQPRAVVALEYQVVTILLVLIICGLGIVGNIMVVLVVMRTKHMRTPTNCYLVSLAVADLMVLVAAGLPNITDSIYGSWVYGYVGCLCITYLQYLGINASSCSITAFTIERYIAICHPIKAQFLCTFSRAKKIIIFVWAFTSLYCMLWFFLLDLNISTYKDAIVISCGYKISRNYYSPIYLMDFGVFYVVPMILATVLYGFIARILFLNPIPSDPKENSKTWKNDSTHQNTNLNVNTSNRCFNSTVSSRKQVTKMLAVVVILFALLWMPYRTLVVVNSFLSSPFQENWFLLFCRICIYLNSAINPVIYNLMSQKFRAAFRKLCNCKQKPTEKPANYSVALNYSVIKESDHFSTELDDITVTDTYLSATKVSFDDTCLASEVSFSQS
Sequence of Estrogen receptor (Homo sapiens) (P03372 whole entry, looked up): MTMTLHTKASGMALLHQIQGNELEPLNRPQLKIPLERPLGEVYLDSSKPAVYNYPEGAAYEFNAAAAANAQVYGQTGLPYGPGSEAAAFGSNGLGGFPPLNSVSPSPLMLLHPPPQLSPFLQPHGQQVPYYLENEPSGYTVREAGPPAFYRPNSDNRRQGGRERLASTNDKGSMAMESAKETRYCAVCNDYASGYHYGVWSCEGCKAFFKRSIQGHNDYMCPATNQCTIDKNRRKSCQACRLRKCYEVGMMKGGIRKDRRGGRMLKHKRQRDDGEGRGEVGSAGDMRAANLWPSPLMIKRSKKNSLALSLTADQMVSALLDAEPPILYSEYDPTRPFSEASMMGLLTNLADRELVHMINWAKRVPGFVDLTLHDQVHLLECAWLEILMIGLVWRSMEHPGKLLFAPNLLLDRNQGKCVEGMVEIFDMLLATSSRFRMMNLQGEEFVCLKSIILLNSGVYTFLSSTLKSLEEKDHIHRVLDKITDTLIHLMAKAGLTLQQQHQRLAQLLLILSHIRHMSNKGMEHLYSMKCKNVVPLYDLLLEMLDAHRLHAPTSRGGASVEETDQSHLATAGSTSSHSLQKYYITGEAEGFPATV
Sequence of Androgen receptor (Homo sapiens) (P10275 whole entry, looked up): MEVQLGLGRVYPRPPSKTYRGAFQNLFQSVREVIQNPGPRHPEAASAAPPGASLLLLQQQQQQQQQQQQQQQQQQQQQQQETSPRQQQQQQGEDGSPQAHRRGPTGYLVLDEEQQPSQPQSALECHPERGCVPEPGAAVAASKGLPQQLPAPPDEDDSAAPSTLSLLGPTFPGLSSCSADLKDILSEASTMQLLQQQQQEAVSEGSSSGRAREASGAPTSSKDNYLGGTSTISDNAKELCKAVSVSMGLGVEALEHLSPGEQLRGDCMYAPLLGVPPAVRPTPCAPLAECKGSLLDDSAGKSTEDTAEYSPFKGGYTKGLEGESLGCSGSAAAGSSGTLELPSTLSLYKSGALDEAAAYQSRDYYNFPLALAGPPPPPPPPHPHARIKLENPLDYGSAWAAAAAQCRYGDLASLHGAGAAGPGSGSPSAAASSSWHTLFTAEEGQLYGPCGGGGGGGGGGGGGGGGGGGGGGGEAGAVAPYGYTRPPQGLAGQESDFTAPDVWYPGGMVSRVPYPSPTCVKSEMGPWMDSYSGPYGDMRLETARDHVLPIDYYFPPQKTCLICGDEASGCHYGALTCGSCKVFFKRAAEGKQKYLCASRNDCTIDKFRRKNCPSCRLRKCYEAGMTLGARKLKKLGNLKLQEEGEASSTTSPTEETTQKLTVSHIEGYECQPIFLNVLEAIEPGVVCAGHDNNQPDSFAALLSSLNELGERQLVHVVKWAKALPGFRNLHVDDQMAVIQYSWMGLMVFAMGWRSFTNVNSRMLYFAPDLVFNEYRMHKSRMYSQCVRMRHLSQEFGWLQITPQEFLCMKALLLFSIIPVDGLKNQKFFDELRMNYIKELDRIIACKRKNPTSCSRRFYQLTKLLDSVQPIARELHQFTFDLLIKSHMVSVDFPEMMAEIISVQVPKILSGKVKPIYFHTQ
Sequence of Progesterone receptor (Homo sapiens) (P06401 whole entry, looked up): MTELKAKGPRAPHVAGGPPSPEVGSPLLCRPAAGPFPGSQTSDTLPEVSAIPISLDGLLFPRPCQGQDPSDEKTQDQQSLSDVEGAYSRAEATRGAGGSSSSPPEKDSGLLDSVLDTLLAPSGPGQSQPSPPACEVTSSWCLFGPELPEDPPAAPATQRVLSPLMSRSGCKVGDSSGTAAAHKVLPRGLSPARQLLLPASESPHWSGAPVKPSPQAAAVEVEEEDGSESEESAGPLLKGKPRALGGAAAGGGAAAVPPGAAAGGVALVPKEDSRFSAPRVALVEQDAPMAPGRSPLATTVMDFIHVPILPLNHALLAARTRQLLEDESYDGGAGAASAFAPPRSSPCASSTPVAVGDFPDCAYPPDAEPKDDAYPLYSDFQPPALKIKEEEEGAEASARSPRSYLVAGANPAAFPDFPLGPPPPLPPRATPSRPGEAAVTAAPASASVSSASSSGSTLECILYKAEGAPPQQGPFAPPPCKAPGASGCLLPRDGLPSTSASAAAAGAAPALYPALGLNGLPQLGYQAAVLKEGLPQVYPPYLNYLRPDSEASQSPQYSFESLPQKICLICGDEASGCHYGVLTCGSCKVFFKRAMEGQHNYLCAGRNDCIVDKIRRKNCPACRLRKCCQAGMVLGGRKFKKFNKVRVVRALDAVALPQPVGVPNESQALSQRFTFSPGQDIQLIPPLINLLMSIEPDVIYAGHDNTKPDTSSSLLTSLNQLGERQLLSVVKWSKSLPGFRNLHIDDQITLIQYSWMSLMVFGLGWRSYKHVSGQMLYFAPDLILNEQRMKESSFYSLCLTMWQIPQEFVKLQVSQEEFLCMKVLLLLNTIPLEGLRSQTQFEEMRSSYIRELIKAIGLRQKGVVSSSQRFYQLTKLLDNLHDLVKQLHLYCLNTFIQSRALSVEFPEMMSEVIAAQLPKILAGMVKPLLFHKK

Cc1c(I)c(=O)n(-c2ccccc2)n1C
not listed: [18] | [19]
inactive: all other assays above

OCCC(F)(F)C(F)(F)C(F)(F)C(F)(F)C(F)(F)C(F)(F)C(F)(F)C(F)(F)F
not listed: [3] | [6] | [8] | [9] | [10]
inactive: all other assays above

O=C(O)c1ccc(Cl)cc1Cl
not listed: [9] | [18]
inactive: all other assays above

CC(=O)N[C@@H](CCC(=O)O)C(=O)O
not listed: [4] | [7] | [18]
inactive: all other assays above

COC(=O)CCc1ccc(OCC(O)CNC(C)C)cc1 (stereo not drawn)
not listed: [7] | [18]
inactive: all other assays above

BrCc1cccc(Oc2ccccc2)c1
not listed: [6] | [7] | [9] | [12]
inactive: all other assays above

O=C(O)c1cc(Cl)cc([N+](=O)[O-])c1Cl
not listed: [3] | [9]
inactive: all other assays above
